Measurements: PubChem BioAssay (EPA / NIEHS)
Results filed as inconclusive are left out. Calls of active or inactive are those of the source. How the source made its calls, unless noted: active means hit-call score of the fitted dose curve at least 0.9, where 1 is the maximum; inactive means score below 0.9.

What was measured:
[1] = biological target: Oxysterols receptor LXR-alpha (Homo sapiens) (UniProt Q13133); test: ATG_LXRa_TRANS: Attagene TRANS-FACTORIAL HepG2 Assay for human Liver X Receptor alpha (LXRa) (AID 2282980; active means hit-call score of the fitted dose curve at least 0.9, where 1 is the maximum); conditions: HepG2 Attagene TRANS reporter, LXRa transactivation
Chain of Oxysterols receptor LXR-alpha (Homo sapiens) (Q13133 whole entry, looked up, the tested form may be a part): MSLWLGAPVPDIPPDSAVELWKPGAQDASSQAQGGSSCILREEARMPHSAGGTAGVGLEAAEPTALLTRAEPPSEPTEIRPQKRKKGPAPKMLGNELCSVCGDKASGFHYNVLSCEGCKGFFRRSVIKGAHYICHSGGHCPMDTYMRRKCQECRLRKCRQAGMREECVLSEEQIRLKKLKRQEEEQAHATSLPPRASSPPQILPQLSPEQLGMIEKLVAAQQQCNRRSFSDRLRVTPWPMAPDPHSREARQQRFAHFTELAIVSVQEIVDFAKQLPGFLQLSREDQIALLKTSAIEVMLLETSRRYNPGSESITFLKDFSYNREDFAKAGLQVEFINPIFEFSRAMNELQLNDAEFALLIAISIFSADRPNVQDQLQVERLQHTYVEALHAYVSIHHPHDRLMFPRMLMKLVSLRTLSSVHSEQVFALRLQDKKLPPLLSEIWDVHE
In short: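 Read-out: reporter transcript levels by RT-PCR plus capillary electrophoresis, fluorescence intensity. Transiently transfected HepG2, exogenous NR-GAL4 chimera, GAL4-UAS reporters; 24 h compound exposure. Activity = increase over DMSO negative control.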

[2] = biological target: Oxysterols receptor LXR-beta (Homo sapiens) (UniProt P55055); test: ATG_LXRb_TRANS: Attagene TRANS-FACTORIAL HepG2 Assay for human Liver X Receptor beta (LXRb) (AID 2282981; active means hit-call score of the fitted dose curve at least 0.9, where 1 is the maximum); conditions: HepG2 Attagene TRANS GAL4-LXRb reporter, mRNA
Chain of Oxysterols receptor LXR-beta (Homo sapiens) (P55055 whole entry, looked up, the tested form may be a part): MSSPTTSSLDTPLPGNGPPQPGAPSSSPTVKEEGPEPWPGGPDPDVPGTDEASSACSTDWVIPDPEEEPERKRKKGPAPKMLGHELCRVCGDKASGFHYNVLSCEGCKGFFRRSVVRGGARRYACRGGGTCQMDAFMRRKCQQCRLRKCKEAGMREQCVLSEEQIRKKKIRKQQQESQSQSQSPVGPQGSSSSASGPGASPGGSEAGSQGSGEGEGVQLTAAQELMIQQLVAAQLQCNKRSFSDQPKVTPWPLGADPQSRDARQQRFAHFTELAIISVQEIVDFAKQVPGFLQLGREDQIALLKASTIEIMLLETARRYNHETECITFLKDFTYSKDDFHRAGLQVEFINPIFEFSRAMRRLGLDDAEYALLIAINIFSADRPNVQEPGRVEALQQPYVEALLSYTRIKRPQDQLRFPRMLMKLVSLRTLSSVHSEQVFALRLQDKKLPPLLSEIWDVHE
In short: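 Gain-of-signal mRNA reporter endpoint, DMSO as negative control. Transiently transfected HepG2 cells carrying the NR-Gal4 chimera and GAL4-UAS reporter units were treated 24 h; transcripts quantified by RT-PCR and capillary electrophoresis fluorescence.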

[3] = biological target: Hepatocyte nuclear factor 4-alpha (Homo sapiens) (UniProt P41235); test: ATG_HNF4a_TRANS: Attagene TRANS-FACTORIAL HepG2 Assay for human Hepatocyte Nuclear Factor 4 alpha (HNF4a) (AID 2282982; active means hit-call score of the fitted dose curve at least 0.9, where 1 is the maximum); conditions: HepG2 HNF4a transactivation reporter, mRNA readout
Chain of Hepatocyte nuclear factor 4-alpha (Homo sapiens) (P41235 whole entry, looked up, the tested form may be a part): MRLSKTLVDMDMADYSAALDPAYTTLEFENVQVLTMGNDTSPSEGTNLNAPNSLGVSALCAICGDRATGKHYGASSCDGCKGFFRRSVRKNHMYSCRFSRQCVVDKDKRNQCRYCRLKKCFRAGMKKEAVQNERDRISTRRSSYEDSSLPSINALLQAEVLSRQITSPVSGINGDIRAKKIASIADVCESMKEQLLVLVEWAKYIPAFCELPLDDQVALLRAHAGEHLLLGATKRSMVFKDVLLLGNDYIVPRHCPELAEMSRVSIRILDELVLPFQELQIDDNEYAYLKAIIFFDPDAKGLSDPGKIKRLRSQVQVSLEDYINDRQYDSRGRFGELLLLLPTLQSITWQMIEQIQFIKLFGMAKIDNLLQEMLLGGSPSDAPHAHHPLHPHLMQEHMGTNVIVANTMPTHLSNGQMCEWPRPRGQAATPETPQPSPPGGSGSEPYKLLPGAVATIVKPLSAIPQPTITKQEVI
In short: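 Gain-of-signal mRNA induction, relative to DMSO vehicle, was read after 24 h compound treatment of HepG2 cells bearing transfected GAL4-UAS reporters. Detection used RT-PCR, 6-FAM primer extension and capillary electrophoresis.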

[4] = ATG_M_06_TRANS: Attagene TRANS-FACTORIAL HepG2 Assay for M06 Transcription Factor (Internal Marker) (AID 2282983; active means hit-call score of the fitted dose curve at least 0.9, where 1 is the maximum); conditions: HepG2 Attagene TRANS M06 internal marker reporter
In short: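 After a 24 h chemical treatment of transfected HepG2, RNA underwent DNase I treatment, reverse transcription and reporter-specific PCR; labelled, HpaI-digested products were sized by capillary electrophoresis. Signal increase relative to DMSO defined activity.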

[5] = ATG_M_32_TRANS: Attagene TRANS-FACTORIAL HepG2 Assay for M32 Transcription Factor (Internal Marker) (AID 2282984; active means hit-call score of the fitted dose curve at least 0.9, where 1 is the maximum;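 further: transcript level of a background control reporter unit measured by RT-PCR and capillary electrophoresis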); conditions: HepG2 Attagene TRANS M32 internal marker reporter
In short: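 Capillary electrophoresis of 6-FAM-labelled reporter fragments gives the signal; data fitted for gain over DMSO negative control. Source: HepG2 cells bearing transient multiple reporter transcription units, 24 h exposure.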

[6] = biological target: Nuclear receptor subfamily 4 group A member 2 (Homo sapiens) (UniProt P43354); test: ATG_NURR1_TRANS: Attagene TRANS-FACTORIAL HepG2 Assay for human Nuclear Receptor Related Protein 1 (NURR1) (AID 2282985; active means hit-call score of the fitted dose curve at least 0.9, where 1 is the maximum); conditions: HepG2 Attagene TRANS reporter, mRNA readout
Chain of Nuclear receptor subfamily 4 group A member 2 (Homo sapiens) (P43354 whole entry, looked up): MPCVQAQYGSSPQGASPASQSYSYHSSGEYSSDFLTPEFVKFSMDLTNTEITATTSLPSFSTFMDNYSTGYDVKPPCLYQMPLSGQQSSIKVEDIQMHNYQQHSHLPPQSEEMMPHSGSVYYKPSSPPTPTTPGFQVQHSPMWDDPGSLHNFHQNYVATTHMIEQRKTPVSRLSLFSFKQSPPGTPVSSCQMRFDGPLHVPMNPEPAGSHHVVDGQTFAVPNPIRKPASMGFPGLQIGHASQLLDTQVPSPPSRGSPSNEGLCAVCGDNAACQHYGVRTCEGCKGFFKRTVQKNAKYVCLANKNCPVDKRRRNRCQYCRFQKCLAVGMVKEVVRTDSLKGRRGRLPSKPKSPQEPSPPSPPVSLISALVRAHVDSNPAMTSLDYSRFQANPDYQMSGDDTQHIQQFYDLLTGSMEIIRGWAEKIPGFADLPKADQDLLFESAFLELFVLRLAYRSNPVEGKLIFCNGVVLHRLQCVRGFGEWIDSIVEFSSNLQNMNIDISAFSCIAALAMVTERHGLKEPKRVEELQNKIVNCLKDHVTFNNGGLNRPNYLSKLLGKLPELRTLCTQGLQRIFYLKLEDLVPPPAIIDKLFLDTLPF
In short: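 HepG2 / transient MRTU transfection / 24 h compound exposure / RT-PCR + CE fluorescence of reporter mRNA / gain-of-signal vs DMSO.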

[7] = biological target: Nuclear respiratory factor 1 (Homo sapiens) (UniProt Q16656); test: ATG_NRF1_CIS: Attagene CIS-FACTORIAL HepG2 Assay for human Nuclear Respiratory Factor 1 (NRF1) Orphan Gene (AID 2282987); conditions: HepG2 NRF1 cis-element reporter, Attagene multiplex; actives raise or lower the signal
Chain of Nuclear respiratory factor 1 (Homo sapiens) (Q16656 whole entry, looked up): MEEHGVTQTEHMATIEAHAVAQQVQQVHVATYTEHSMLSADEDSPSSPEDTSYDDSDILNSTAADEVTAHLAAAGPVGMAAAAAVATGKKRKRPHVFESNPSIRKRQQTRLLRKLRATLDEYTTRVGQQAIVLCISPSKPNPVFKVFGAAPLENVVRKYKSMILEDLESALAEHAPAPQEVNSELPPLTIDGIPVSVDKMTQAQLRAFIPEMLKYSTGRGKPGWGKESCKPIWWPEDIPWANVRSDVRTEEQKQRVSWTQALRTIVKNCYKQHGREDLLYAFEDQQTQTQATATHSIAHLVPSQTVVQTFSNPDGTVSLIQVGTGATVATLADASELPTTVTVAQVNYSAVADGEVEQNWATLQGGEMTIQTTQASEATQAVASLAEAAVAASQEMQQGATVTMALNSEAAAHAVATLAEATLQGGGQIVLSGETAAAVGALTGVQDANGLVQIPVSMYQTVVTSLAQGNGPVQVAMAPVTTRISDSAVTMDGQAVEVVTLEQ
In short: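 Reporter mRNA induction or loss in HepG2 cells after 24 h dosing; cis-regulated reporter constructs report endogenous transcription-factor activity. Quantified by RT-PCR/capillary electrophoresis fluorescence, DMSO-referenced.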

[8] = ATG_NFI_CIS: Attagene CIS-FACTORIAL HepG2 Assay for human Nuclear Factor I (NFI) (AID 2282989); conditions: HepG2 cis-regulatory reporter, NFI response element transcription; actives raise or lower the signal
In short: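 Multiplexed cis-reporter system in human HepG2 cells reports native TF activity as reporter mRNA induction 24 h post-dose. Fragments labelled with 6-FAM, HpaI-digested and resolved by capillary electrophoresis; activity fitted both directions versus DMSO.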

[9] = biological target: Myc proto-oncogene protein (Homo sapiens) (UniProt P01106); test: ATG_Myc_CIS: Attagene CIS-FACTORIAL HepG2 Assay for human Myelocytomatosis (Myc) Proto-Oncogene Transcription Factor (AID 2282990); conditions: HepG2, Attagene cis-reporter transcription factor activity; actives raise or lower the signal
Chain of Myc proto-oncogene protein (Homo sapiens) (P01106 whole entry, looked up): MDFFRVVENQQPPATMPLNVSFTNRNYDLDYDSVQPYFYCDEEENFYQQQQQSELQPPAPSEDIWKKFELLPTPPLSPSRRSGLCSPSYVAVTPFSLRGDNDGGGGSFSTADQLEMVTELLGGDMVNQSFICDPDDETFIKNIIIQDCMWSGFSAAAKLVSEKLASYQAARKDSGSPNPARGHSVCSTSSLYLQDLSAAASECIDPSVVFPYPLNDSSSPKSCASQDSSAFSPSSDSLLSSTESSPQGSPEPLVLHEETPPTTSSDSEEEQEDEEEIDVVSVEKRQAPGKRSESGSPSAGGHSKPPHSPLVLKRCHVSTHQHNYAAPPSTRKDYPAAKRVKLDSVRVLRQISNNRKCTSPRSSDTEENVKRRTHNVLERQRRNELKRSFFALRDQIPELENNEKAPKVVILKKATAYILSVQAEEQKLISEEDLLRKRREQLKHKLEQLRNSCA
In short: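 Transiently transfected HepG2 cells bearing cis-promoter reporter units for endogenous transcription factors; 24 h exposure. Reporter mRNA measured by RT-PCR, 6-FAM primer extension, HpaI cut and capillary electrophoresis; bidirectional fit relative to DMSO.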

[10] = ATG_NF_kB_CIS: Attagene CIS-FACTORIAL HepG2 Assay for human Nuclear Factor Kappa B (NF-kB) (AID 2282991); conditions: HepG2 Attagene cis-factorial NF-kB reporter mRNA; actives raise or lower the signal
In short: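 DMSO served as negative control and baseline for bidirectional curve fitting. Transiently transfected HepG2 cells were dosed for 24 h, then reporter transcripts were measured by RT-PCR with capillary electrophoresis detection.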

[11] = ATG_NRF2_ARE_CIS: Attagene CIS-FACTORIAL HepG2 Assay for human Nuclear Factor Erythroid 2 Related Factor 2 (NFR2) response to Antioxidant Response Elements (ARE) (AID 2282992); conditions: HepG2 Attagene ARE/NRF2 reporter, transcription factor activity; actives raise or lower the signal;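 on AC50: reporter mRNA level measured by RT-PCR and capillary electrophoresis fluorescence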
In short: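 HepG2 cells transiently transfected with multiplexed cis-regulated reporter transcription units measure endogenous transcription factor activity. Reporter mRNA at 24 h is quantified by RT-PCR, fluorescent labelling and capillary electrophoresis, with bidirectional fitting relative to DMSO.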

[12] = ATG_Oct_MLP_CIS: Attagene CIS-FACTORIAL HepG2 Assay for human Octamer-Binding Transcription Factor (Oct) (AID 2282993); conditions: HepG2 Attagene cis-factorial Oct reporter, mRNA; actives raise or lower the signal
In short: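 After 24 h compound exposure, transfected HepG2 cells were lysed for total RNA; reporter-specific cDNA was PCR-amplified, fluorescently labelled and sized by capillary electrophoresis. Bidirectional curve fitting used DMSO as baseline.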

[13] = biological target: Cellular tumor antigen p53 (Homo sapiens) (UniProt P04637); test: ATG_p53_CIS: Attagene CIS-FACTORIAL HepG2 Assay for human p53 Transcription Factor (AID 2282994); conditions: HepG2 p53 cis-element reporter, Attagene mRNA; actives raise or lower the signal
Chain of Cellular tumor antigen p53 (Homo sapiens) (P04637 whole entry, looked up): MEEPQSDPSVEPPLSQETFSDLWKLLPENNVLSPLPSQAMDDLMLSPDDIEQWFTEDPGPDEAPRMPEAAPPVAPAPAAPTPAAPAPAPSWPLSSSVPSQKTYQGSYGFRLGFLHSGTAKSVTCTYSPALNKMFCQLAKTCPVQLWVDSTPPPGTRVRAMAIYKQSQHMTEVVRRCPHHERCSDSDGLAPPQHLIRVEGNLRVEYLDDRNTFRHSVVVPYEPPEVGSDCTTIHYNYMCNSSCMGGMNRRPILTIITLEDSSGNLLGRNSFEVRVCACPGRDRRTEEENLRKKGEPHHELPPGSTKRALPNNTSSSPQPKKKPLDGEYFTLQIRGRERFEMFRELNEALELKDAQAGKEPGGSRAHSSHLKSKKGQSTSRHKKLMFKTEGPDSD
In short: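 HepG2 cells transiently transfected with multiplexed cis-regulated reporter transcription units read endogenous TF activity. After 24 h compound exposure, reporter mRNA was quantified by RT-PCR, fluorescent labelling, HpaI digestion and capillary electrophoresis; bidirectional fits versus DMSO baseline.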

[14] = BSK_3C_TissueFactor: BioMAP Diversity Plus: 3C Assay for Tissue Factor Biomarker Activity (AID 2282997); conditions: BioMAP 3C HUVEC, tissue factor biomarker readout; actives raise or lower the signal
In short: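 Human vascular primary cells (umbilical vein endothelium) received test chemical; Tissue Factor was determined by ELISA at 24 h, and both gain and loss of signal versus DMSO were fitted.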

[15] = BSK_3C_uPAR: BioMAP Diversity Plus: 3C Assay for Urokinase-type plasminogen activator receptor (uPAR) Biomarker Activity (AID 2282998); conditions: BioMAP 3C HUVEC, uPAR biomarker ELISA; actives raise or lower the signal
In short: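 Values derive from bidirectional curve fitting relative to DMSO, which served as baseline of activity. uPAR was measured by ELISA in human umbilical vein endothelial primary cultures 24 h after compound addition.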

[16] = biological target: Glucocorticoid receptor (Homo sapiens) (UniProt P04150); test: ATG_GR_TRANS: Attagene TRANS-FACTORIAL HepG2 Assay for human Glucocorticoid Receptor (GR) (AID 2282978; active means hit-call score of the fitted dose curve at least 0.9, where 1 is the maximum;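 further: activators score as hits since higher reporter transcript over DMSO is fitted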); conditions: HepG2 Attagene TRANS GR reporter, mRNA transcription
Chain of Glucocorticoid receptor (Homo sapiens) (P04150 whole entry, looked up, the tested form may be a part): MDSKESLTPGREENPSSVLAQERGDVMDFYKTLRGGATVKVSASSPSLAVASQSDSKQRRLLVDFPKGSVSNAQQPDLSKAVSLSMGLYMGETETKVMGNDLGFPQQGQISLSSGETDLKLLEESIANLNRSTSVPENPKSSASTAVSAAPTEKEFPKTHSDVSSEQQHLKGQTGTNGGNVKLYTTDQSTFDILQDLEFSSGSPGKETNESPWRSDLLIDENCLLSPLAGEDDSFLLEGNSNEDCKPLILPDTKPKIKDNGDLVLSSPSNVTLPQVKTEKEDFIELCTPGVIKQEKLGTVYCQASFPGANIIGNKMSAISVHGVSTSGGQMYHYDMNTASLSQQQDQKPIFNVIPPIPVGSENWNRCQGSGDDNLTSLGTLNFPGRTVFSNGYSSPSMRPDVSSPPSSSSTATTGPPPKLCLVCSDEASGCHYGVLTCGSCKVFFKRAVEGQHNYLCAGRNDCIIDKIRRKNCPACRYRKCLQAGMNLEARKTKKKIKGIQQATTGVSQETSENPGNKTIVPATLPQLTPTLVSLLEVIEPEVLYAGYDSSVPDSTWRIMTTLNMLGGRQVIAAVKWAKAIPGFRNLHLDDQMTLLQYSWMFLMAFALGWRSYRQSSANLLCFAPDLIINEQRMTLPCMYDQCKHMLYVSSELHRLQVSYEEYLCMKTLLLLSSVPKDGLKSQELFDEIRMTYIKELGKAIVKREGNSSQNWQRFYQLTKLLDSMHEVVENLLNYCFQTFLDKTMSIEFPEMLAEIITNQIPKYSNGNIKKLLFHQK
In short: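 Transiently transfected HepG2 cells express chimeric NR-GAL4 proteins acting on GAL4-UAS reporter units. Compounds are applied for 24 h. mRNA induction over DMSO is measured by capillary electrophoresis.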

[17] = biological target: Transcriptional activator Myb (Homo sapiens) (UniProt P10242); test: ATG_Myb_CIS: Attagene CIS-FACTORIAL HepG2 Assay for human Myeloblastosis (Myb) Proto-Oncogene Transcription Factor (AID 2282986); conditions: HepG2 Attagene CIS-FACTORIAL Myb reporter transcription; actives raise or lower the signal
Chain of Transcriptional activator Myb (Homo sapiens) (P10242 whole entry, looked up): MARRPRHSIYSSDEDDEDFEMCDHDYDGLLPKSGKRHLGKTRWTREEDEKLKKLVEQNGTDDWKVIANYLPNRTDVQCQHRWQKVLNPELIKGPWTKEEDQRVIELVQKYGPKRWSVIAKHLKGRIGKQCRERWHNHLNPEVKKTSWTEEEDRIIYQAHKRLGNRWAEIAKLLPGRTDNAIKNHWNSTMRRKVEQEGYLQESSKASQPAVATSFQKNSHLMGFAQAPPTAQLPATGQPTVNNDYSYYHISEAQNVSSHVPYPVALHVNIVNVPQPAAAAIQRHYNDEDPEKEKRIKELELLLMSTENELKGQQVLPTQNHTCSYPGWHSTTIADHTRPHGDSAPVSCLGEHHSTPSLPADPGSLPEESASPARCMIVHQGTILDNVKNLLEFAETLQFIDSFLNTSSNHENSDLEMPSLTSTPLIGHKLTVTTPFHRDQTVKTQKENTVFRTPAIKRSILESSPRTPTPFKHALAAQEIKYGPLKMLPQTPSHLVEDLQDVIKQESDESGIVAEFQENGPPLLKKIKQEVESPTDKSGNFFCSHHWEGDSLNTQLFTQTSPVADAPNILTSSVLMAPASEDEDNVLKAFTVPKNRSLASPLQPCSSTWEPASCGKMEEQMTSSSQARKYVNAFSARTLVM
In short: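 Using HepG2 liver cells bearing transiently transfected cis-promoter reporter constructs, the assay measures induction or loss of reporter mRNA after 24 hours of dosing. Detection used fluorescently labeled RT-PCR products separated by capillary electrophoresis.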

Measured: AC50

CC(=NC#N)N(C)Cc1ccc(Cl)nc1
inactive: [1] | [2] | [3] | [4] | [5] | [6] | [7] | [8] | [9] | [10] | [11] | [12] | [13] | [14] | [15]

CSc1nnc(C(C)(C)C)c(=O)n1N
inactive: [2] | [3] | [4] | [6] | [7] | [8] | [9] | [10] | [11] | [12] | [13] | [14] | [15]

CC(C1CC1)C(O)(Cn1cncn1)c1ccc(Cl)cc1 (stereo unspecified)
inactive: [1] | [2] | [5] | [6] | [7] | [8] | [9] | [10] | [11] | [12] | [13] | [14] | [15]

CC(Oc1cccc(Cl)c1)C(=O)O (stereo unspecified)
inactive: [16] | [2] | [5] | [6] | [7] | [8] | [9] | [11] | [12] | [13] | [14] | [15]

CC(C)N(C(=O)SCC(Cl)=C(Cl)Cl)C(C)C
active: [1] 29.1 µM | [2] 20.1 µM | [11] 13.5 µM | [12] 24.7 µM | [14] 32.9 µM | [15] 32.2 µM
inactive: [3] | [4] | [5] | [6] | [7] | [8] | [9] | [10] | [13]

CCOP(=S)(OCC)Oc1ccc([N+](=O)[O-])cc1
inactive: [16] | [2] | [3] | [4] | [6] | [17] | [7] | [8] | [9] | [10] | [13] | [14] | [15]
active: [11] 23.5 µM | [12] 50 µM

O=c1ccc(=O)[nH][nH]1
inactive: [1] | [2] | [3] | [4] | [5] | [6] | [17] | [7] | [8] | [9] | [10] | [11] | [12] | [13] | [14] | [15]

S=C1NCCN1
inactive: [1] | [2] | [3] | [4] | [5] | [6] | [7] | [8] | [9] | [10] | [11] | [12] | [13] | [14] | [15]

CC[C@H](C)[C@H]1O[C@]2(C=C[C@@H]1C)C[C@@H]1C[C@@H](C/C=C(\C)[C@@H](O[C@H]3C[C@H](OC)[C@@H](O[C@H]4C[C@H](OC)[C@@H](NC)[C@H](C)O4)[C@H](C)O3)[C@@H](C)/C=C/C=C3\CO[C@@H]4[C@H](O)C(C)=C[C@@H](C(=O)O1)[C@]34O)O2
active: [15] 1.93 µM
inactive: [1] | [2] | [3] | [5] | [7] | [8] | [9] | [11] | [12] | [13] | [14]
